# Compounds with a hit are over-represented: about 11% of the library has one in this group of screens.
# Sm TGR inh: S. mansoni TGR enzyme inhibition; Potency, µM (highest dose often 114 µM), for the others: at the highest dose activity change, negative = inhibition, actives largely listed as inhibitors; purified TGR, DTNB reduction, TNB absorbance 405 nm; hit rate 3% among 360,000; further: on the % scale 0 is the no-effect control and ±100 the full control effect; nearly all actives have a fitted effect of over 60% in size
#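 First, TGR (20 nM dispensed) and NADPH were mixed with compound. Second, a 15 min room-temperature incubation followed. Third, further NADPH and then DTNB were added to start the reaction. Finally, TNB absorbance was monitored kinetically.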
# Pf growth 48h: inhibits P. falciparum growth in the first generation, 48 h. P. falciparum luciferase growth in erythrocytes, 48 h. Potency, µM (titrated, usually from 28.7 µM), without a hit: at the highest dose activity change, negative = inhibition, actives largely listed as inhibitors. hit rate 5.9% among 310,000. AID 504832; further: on the % scale 0 is the no-effect control and ±100 the full control effect
#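 Cell-based growth assay: transgenic P. falciparum expressing firefly luciferase, cultured in red cells within RPMI 1640 containing 0.5% w/v Albumax, 24 mM bicarbonate and gentamycin. A drop in luciferase activity indicates inhibition.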
# NS1 function inh: influenza NS1 inhibition | Potency, µM (highest dose often 46.1 µM), inactives show top-dose activity, positive = more growth | hit rate 0.4% among 270,000 | AID 2326; calls by dose curve; further: actives are rising curves; nearly all actives have a fitted effect of over 50% in size
#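 Growth recovery, yeast-based: influenza A NS1 expressed in S. cerevisiae causes slow growth, and suppressors are detected by OD600. The parent strain without NS1 is used as positive control.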
# Pf growth 96h: P. falciparum growth inhibition at 96 hours; hit rate 6.9% among 320,000; Potency, µM (highest dose often 28.7 µM), for inactives: at the top dose activity change, negative = inhibition, most hits filed as inhibitors; AID 504834; P. falciparum luciferase reporter growth, 96 h; further: on the % scale 0 is the no-effect control and ±100 the full control effect
#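 Two parasite generations (96 h, 37 C, 5% CO2) of compound exposure in infected erythrocytes (0.05% parasitemia, 2% hematocrit). Luciferase-reporter P. falciparum; decreased luminescence indicates inhibited growth, aimed at apicoplast-acting delayed death.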
# AMA1-RON2 inh: AMA1-RON2 (P. falciparum) interaction inhibition | AlphaScreen AMA1-biotinylated RON2 peptide binding | Potency, µM (titrated, usually from 58.2 µM), inactives show top-dose activity change, negative = inhibition, actives largely listed as inhibitors | hit rate 0.2% among 360,000 | AID 720542;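 further: 0% = vehicle wells and -100% = peptide control; nearly all actives have a fitted effect of over 45% in size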
#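 AMA1 (3D7) with his tag at 25 nM final met compounds first, then biotinylated RON2 peptide at 25 nM; detection used donor plus acceptor beads, 10 µg/mL apiece, read by AlphaScreen after 30 min at room temperature.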
# An asterisk follows results filed as active; ? = inconclusive; · = not tested or not shown; [ ] = remark or other dose. Unless noted, the call rests on the fitted dose curve; in most records, active means well fitted curve in the direction sought with a large enough effect; inconclusive means small, poorly fitted or top-dose-only effect, or another doubt; inactive means no such curve, though single readings can be large; an effect the other way counts as inactive or inconclusive. Potency means the concentration at half of the fitted maximal effect.
SMILES,Sm TGR inh,Pf growth 48h,NS1 function inh,Pf growth 96h,AMA1-RON2 inh
Cc1ccc2cc(C(c3nnnn3C3CCCC3)N3CCN(c4ccccc4)CC3)c(=O)[nH]c2c1 (stereo unspecified),12.6µM*,?,12.6%,?,-5.9%
CCCCN(C(=O)c1cccs1)C1CCS(=O)(=O)C1 (stereo unspecified),9.9%,-5.1%,·,7.6%,-16.4%
O=C(NC1CCN(Cc2ccccc2)CC1)c1ccc(S(=O)(=O)NCc2ccco2)cc1,7.6%,0.0%,-1.4%,-17.5%,-7.7%
Cc1ccc(O)c(N=Nc2ccc(S(=O)(=O)N3CCOCC3)cc2)c1,0.2%[57.1 µM],5.22µM*,2.7%,?,-20.2%
CC12CCC(C(=O)N/N=C/c3ccc(O)cc3O)(OC1=O)C2(C)C (stereo unspecified),-12.4%,?,-2.4%,?,55.6%
Cc1cccc(C(=O)NNc2ncnc3c2cnn3-c2ccc(C)cc2C)c1,-2.8%,·,·,·,·
CC1(C)Cc2c(sc(NC(=O)C(=O)N3CCN(CCO)CC3)c2C(N)=O)CO1,-0.2%,-6.5%,0.7%,37.7%,81.0%
CCN1C/C(=C/c2cccc([N+](=O)[O-])c2)C(=O)/C(=C/c2cccc([N+](=O)[O-])c2)C1,-29.0%,1.65µM*,-18.1%,2.33µM*,-25.4%
O=C(NCCNC(=O)c1cccnc1)c1ccc(Br)cc1,9.2%,-26.9%,1.2%,43.5%,7.0%
CCCCNC(=O)c1cc(-c2ccc(OC)c(OC)c2)on1,0.8%,·,-52.4%,3.29µM*,-1.8%
COc1ccc(CCNc2ncnc3[nH]ncc23)cc1OC,5.1%,2.7%,7.6%,14.7µM*,5.8%
Cc1cc2nc(-c3ccc(SCC(=O)Nc4ccc(S(=O)(=O)N5CCCC5)cc4)nc3)[nH]c2cc1C,2.1%,?,?,?,7.2%
CC(C)=CCC[C@H](C)C[C@@H]1CC2=C(C(=O)OC(C)(C)O2)[C@H](c2ccc(F)cc2)O1,·,·,·,·,17.7%
COc1cccc(C2CN(c3ccc(F)cc3F)N=C2c2cccs2)c1OC (stereo unspecified),-3.9%,5.86µM*,1.5%,11.7µM*,118.9%
CCc1ccc(Nc2nnc(SCC(=O)NC(=O)CN3CCCC3=O)s2)cc1,-12.5%,20.1%,·,17.8%,-10.3%
COc1ccc(C2c3c(n(C)c4ccccc34)C(=O)N2CC(=O)Nc2cccc(Cl)c2)cc1 (stereo unspecified),-4.0%,·,·,·,·
COc1ccc(-c2ccoc2)cc1[C@H]1[C@H]2C=CC[C@@H](C)[C@@H]2C(=O)N1Cc1ccccc1,?,10.4µM*,-14.7%,?,0.0%
C#CCNC(=O)c1cc2c(Br)ccc(Br)c2nc1N,·,·,·,·,-13.4%
COc1ccccc1C1=NOC(C(=O)N2CCN(C(=O)c3ccco3)CC2)C1 (stereo unspecified),3.3%,1.4%,-0.6%,?,-2.0%
COC(=O)c1cccc(Cn2c(Cl)c(/C=N/NC(=O)c3ccco3)sc2=O)c1,35.5µM*,9.28µM*,10.5%,8.28µM*,12.3%
COc1ccc(C)cc1-n1c(SCC(=O)Nc2cc(C)on2)nc2sc(C)c(C)c2c1=O,6.4%,9.28µM*,20.2%,33.3%,8.9%
C=CCNC(=S)NNC(=O)c1cc(O)ccc1O,-28.6%,12.2%,4.1%,4.65µM*,0.2%
COc1ccc(Nc2nc(-c3cccc(OC)c3O)nc3ccccc23)cc1,-1.6%,7.38µM*,10.8%,?,-24.4%
CC(C)Cn1c(N)c(C(=O)COC(=O)c2cc(C3CC3)nc3ccccc23)c(=O)n(C)c1=O,-1.2%,5.22µM*,-2.5%,11.7µM*,8.4%
CCN(Cc1ccccc1OC)CC1CCCN(CCc2cccc(OC)c2)C1 (stereo unspecified),0.4%,?,-9.2%,4.2%,-9.3%
SMILES,Sm TGR inh,Pf growth 48h,NS1 function inh,Pf growth 96h,AMA1-RON2 inh
Cn1c(SCC(=O)N2c3ccccc3Sc3ccc(Cl)cc32)nnc1-c1ccco1,-27.4%,9.28µM*,-38.8%,1.47µM*,12.6%
COc1ccc(/C=C2\SC(=S)N(CCCC(=O)N3CCCCC3CCO)C2=O)cc1 (stereo unspecified),-8.7%,?,-34.2%,8.28µM*,-18.6%
CCOC(=O)c1c(N)sc(=S)c2c1CCC2,15.8µM*,-27.4%,18.8%,-0.3%,-26.2%
O=C(O)Cc1ccc(C(=O)CSc2ccccc2)s1,20µM*,32.7%,0.1%,58.1%,-16.4%
COC(=O)c1ccc(S(=O)(=O)N2CCCN(Cc3cccc(Br)c3F)CC2)n1C,-24.0%,-19.0%,-3.4%,11.4%,-3.3%
Cc1nc2ccccn2c1CN(C)C(=O)C1CCC(=O)N(Cc2cccc(F)c2)C1 (stereo unspecified),-0.2%,-10.1%,16.2%,?,-10.2%
C[C@@H](NC(=O)c1nc[nH]c1C(=O)NCc1ccc(CNC(=O)OC(C)(C)C)cc1)c1ccccc1,-5.6%,11.7µM*,·,?,120.7%
CCn1c(SCC(=O)OC)nc2sc3c(c2c1=O)CCC3,-11.9%,12.4%,-96.1%,44.8%,-13.5%
CCC(=O)c1ccc(OC(=O)N2CCOCC2)cc1,6.2%,53.3%,19.1%,65.5%,-2.6%
COc1ccc(CNC(=O)CC2C(=O)NCCN2CC(C)(C)C)c(OC)c1 (stereo unspecified),-19.7%,-7.7%,6.7%,10.4µM*,-4.2%
O=C(NCCc1ccccc1)C(=O)NCC(c1ccco1)S(=O)(=O)c1cccs1 (stereo unspecified),20µM*,·,·,·,·
N#C/C(=C/c1ccc(CNC(=O)C(=O)Nc2cc(Cl)cc(Cl)c2)o1)C(=O)NCc1cccnc1,-23.0%,4.3%,0.0%,-10.1%,18.0%
NC(=O)C1Cc2ccccc2CN1C(=O)c1nn(Cc2ccccc2)c(=O)c2ccccc12 (stereo unspecified),2.4%,9.28µM*,·,5.86µM*,-8.0%
CCOC(=O)C1CCN(C(=O)COC(=O)CN(C)S(=O)(=O)c2ccc(NC(C)=O)cc2)CC1,·,·,·,·,7.8%
Cc1cccc(NS(=O)(=O)c2ccc(C(=O)NCC(c3ccccc3)N(C)C)cc2)c1C (stereo unspecified),4.1%,-21.1%,-7.0%,?,2.9%
COC(=O)CN1C(CN2CCOCC2)=Nc2ccc(Br)cc2C1c1ccccc1 (stereo unspecified),1.7%,?,-2.3%,?,4.1%
COc1ccc(/C=C2/SC(=S)N(CCCC(=O)Nc3cccc(O)c3)C2=O)cc1,-8.4%,14.7µM*,9.6%,?,-16.4%
Cc1cc(NC(=O)Nc2nnc(N(C)Cc3ccccc3)s2)ccc1Br,-0.4%,·,·,·,·
CCS(=O)(=O)N1Cc2ccccc2CC1C(=O)OCC(=O)N(C(C)C)C(C)C (stereo unspecified),-1.1%,?,·,9.28µM*,5.1%
O=C(NC1CCCc2ccccc21)C1CCC(CNS(=O)(=O)c2cccc3nsnc23)CC1 (stereo unspecified),4.7%,·,7.2%,3.7µM*,4.9%
